Only some compounds are listed: those with a hit (about 8.7% of all), similar ones and a draw of the others.
Pf growth 96h: Primary qHTS for delayed death inhibitors of the malarial parasite plastid, 96 hour incubation; P. falciparum luciferase reporter growth, 96 h; Potency, µM (series often up to 28.7 µM), inactives show top-dose activity change, negative = inhibition, usual class: inhibitors; actives 6.9% (n = 320,000); AID 504834, 2011
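Plates of compound plus infected erythrocytes (2% hematocrit, 0.05% parasitemia final) incubate 96 hours, 37 C, 5% CO2. Detection reagent added; reduced luminescence from the parasites' luciferase reporter flags inhibition.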
Pf growth 48h: Primary qHTS for delayed death inhibitors of the malarial parasite plastid, 48 hour incubation; P. falciparum luciferase growth in erythrocytes, 48 h; Potency, µM (doses to about 28.7 µM), for the others: at the highest dose activity change, negative = inhibition, most hits filed as inhibitors; actives 5.9% (n = 310,000); AID 504832, 2011
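Growth was read as firefly luciferase luminescence after a 48 h, 37 C, 5% CO2 exposure of compounds to reporter-bearing P. falciparum cultures (0.1% parasitemia, 2% hematocrit final) in Albumax-supplemented RPMI 1640.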
Vaccinia Venus: qHTS for Stage-Specific Inhibitors of Vaccinia Orthopoxvirus: Venus Reporter Primary qHTS; Potency, µM (titrated, usually from 36.5 µM), inactives show at the highest dose activity change, negative = inhibition, actives largely listed as inhibitors; actives 0.46% (n = 330,000); Vaccinia virus Venus reporter expression, fluorescence; AID 720580, 2013; calls by dose curve; tested in A549 cells; note: nearly all actives have a fitted effect of over 30% in size
AMA1 RON2 block: qHTS for Inhibitors of AMA1-RON; Towards Development of Antimalarial Drug Lead: Primary Screen; actives 0.2% (n = 360,000); Potency, µM (doses to about 58.2 µM), inactives show top-dose activity change, negative = inhibition, usual class: inhibitors; AID 720542, 2013; AlphaScreen AMA1-biotinylated RON2 peptide binding;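 note: 0% = vehicle wells and -100% = peptide control; nearly all actives have a fitted effect of over 45% in size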
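AMA1 (3D7) with his tag at 25 nM final met compounds first, then biotinylated RON2 peptide at 25 nM; detection used donor plus acceptor beads, 10 µg/mL apiece, read by AlphaScreen after 30 min at room temperature.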
Vaccinia mCherry: qHTS for Stage-Specific Inhibitors of Vaccinia Orthopoxvirus: mCherry Reporter Primary qHTS; AID 720579, 2013; Vaccinia virus mCherry reporter infection, fluorescence; actives 0.63% (n = 310,000); Potency, µM (series often up to 36.5 µM), for inactives: at the top dose activity change, negative = inhibition, most hits filed as inhibitors; calls by dose curve; tested in A549 cells; note: nearly all actives have a fitted effect of over 35% in size
Active calls of the source: *; i = inactive; u = inconclusive; x = no result given; [ ] = dose if it differs, or a comment. Unless noted, calls come from the whole dose curve; as a rule, active = well fitted curve in the direction sought with a large enough effect; inconclusive = small, poorly fitted or top-dose-only effect, or another doubt; inactive = no such curve, though single readings can be large; an effect the other way counts as inactive or inconclusive. Unless noted, % is set by controls: 0 for no effect and ±100 for the full control effect; potency is the fitted concentration of half-maximal effect.

SMILES | Pf growth 96h | Pf growth 48h | Vaccinia Venus | AMA1 RON2 block | Vaccinia mCherry
C=CCn1c(=O)c2ccccc2n2c(SCc3nc(N)nc(Nc4ccccc4C)n3)nnc12 | u | 8.3µM* | -6% | -2% | i
CCc1cccc(NC(=O)CSc2nc3ccccc3nc2N2CCCCC2)c1 | x | x | 3%[7.34 µM] | x | -18%[7.34 µM]
COc1ccc(OC)c(S(=O)(=O)N2CCCCCC2)c1 | 4%[5.75 µM] | 1% | -12% | 2% | x
COc1ccccc1/C=C/C1(C(=O)NC2CCCC2)CC(=O)N1c1ccc(C)cc1 (stereo not drawn) | -16% | u | x | -9% | x
CC(=O)Nc1ccc(NC2=CC(=O)c3ccccc3C2=O)cc1 | 0.59µM* | u | -4% | -30% | -21%
O=[N+]([O-])c1ccc(S(=O)(=O)Nc2nc(-c3ccccc3)cs2)cc1 | 6.6µM* | 25% | x | 0% | x
CN1CCC(N(C)S(=O)(=O)c2ccc(NC(=O)COc3ccc(Br)cc3Cl)cc2)CC1 | 2.1µM* | 4.1µM* | -20% | -6% | i
Cc1cc(C)cc(C(=O)NCCn2cc(C(=O)N3CCSCC3)nn2)c1 | x | x | -19% | x | -17%
COc1ccc(CN(Cc2ccc(OC)cc2)S(=O)(=O)c2ccc(-n3cnnn3)c(C)c2)cc1 | 13µM* | u | -16% | -14% | -21%
O=S(=O)(c1ccc2nc(-c3ccco3)c(-c3ccco3)nc2c1)N1CCOCC1 | -1% | 12µM* | -5% | -30% | x
Cc1occc1-c1nnc(SCC(=O)N2CCc3ccccc32)o1 | 5.2µM* | -16% | -11% | 12% | i
Cc1oc2c(c(C)cc3oc(=O)c(CC(=O)NCCc4ccc(Cl)cc4)c(C)c32)c1C | x | x | -6% | x | -4%
Cn1cc(-c2cc3n(n2)CCC(=O)N3CCCC(=O)Nc2ccccc2Cl)c2ccccc21 | x | x | -11% | x | -24%
Cn1c(=O)c2c(nc(CN3CCN(C(=O)c4ccco4)CC3)n2Cc2ccc(Cl)cc2)n(C)c1=O | 4%[5.75 µM] | 7.4µM* | x | -11% | x
Nc1ccc(N)c(C(=O)O)c1 | x | x | x | 8.9µM* | x
O=C(C[n+]1ccccc1Cl)c1ccc(F)cc1 | x | x | -23% | x | i
CC(C(=O)NC1CCCC1)N(Cc1ccco1)C(=O)c1snc(C(=O)NC2CCCC2)c1N (stereo not drawn) | x | 13µM* | -1% | -5% | -7%
Cc1ccc(S(=O)(=O)N2CCN(C(=O)COC(=O)c3ccc(Br)o3)CC2)c(C)c1 | 6% | u | -18% | -2% | 0%
CSc1nc(N(C)CCO)c2sc3nc(-c4ccco4)c4c(c3c2n1)CCC4 | u | u | x | 12µM* | x
COc1ccc(-c2cc(C(F)F)n3ncc(C(=O)Nc4cc(C)on4)c3n2)cc1 | 15% | 4.1µM* | -5% | 10% | i
O=C(CN(c1cccc(Br)c1)S(=O)(=O)c1ccccc1)N1CCc2ccccc2C1 | x | x | -11% | x | -13%
Cc1cccc(OC(=O)CSc2nnc(CNC(=O)c3ccccc3)o2)c1C | x | x | -18% | x | -14%
CCCN(CCC)Cc1c(C(=O)N/N=C/C(C)=C\c2ccco2)nnn1-c1nonc1N | u | u | u | 15% | 10µM*
CCn1cc(/C=N\NC(=O)c2ccc3c(c2)c(C)c(C)n3Cc2ccccc2)c(C)n1 | 10µM* | x | -7% | -15% | -19%
O=C1c2ccccc2-c2onc3ccc(N4CCCC4)c1c23 | 39% | 9.3µM* | x | u | x
SMILES | Pf growth 96h | Pf growth 48h | Vaccinia Venus | AMA1 RON2 block | Vaccinia mCherry
O=C(CSc1nc2ccccc2n1Cc1ccc(F)c(Cl)c1)N1CCN(c2ccc(F)cc2)CC1 | x | x | -20% | x | -17%
CCOc1ccc(OCC)c(NC(=O)CN2CCN(CC)CC2)c1 | -14% | -26% | 6% | -2% | x
Cc1ncc2c(c1CNC(=O)c1ccc3c(c1)OCO3)CCN(C(=O)c1noc3c1CCCC3)C2 | x | x | -4% | x | -7%
CCOc1cccc(-c2cc(C(=O)Nc3ccon3)c3ccccc3n2)c1 | -18% | 2.1µM* | -9% | -4% | -14%
O=c1cc(N2CCN(c3ccc(F)cc3)CC2)[nH]c(=O)n1-c1cccc(Br)c1 | x | x | -21% | x | -25%
CCN(CC)S(=O)(=O)c1ccc(F)c(C(=O)NCCC(C)C)c1 | 4.1µM* | -21% | x | -7% | x
COc1cn(-c2ccccc2)nc1C(=O)NCc1ccccc1 | -10% | -16% | -3% | 8% | 11%
COc1cc(N=c2ssnc2Cl)c(OC)cc1Cl | u | 29% | u | -20% | u
NC(=S)N/N=C/c1ccc(/C=N/NC(N)=S)cc1 | 23% | 10% | x | 76% | x
C1=C[C@@H]2CCN(Cc3ccccc3)Cc3cccc(c32)C1 | 7.4µM* | 8.3µM* | -17% | 0% | -1%
Cc1ccc2nc(C)cc(C(=O)N3CCCC(N4CCN(c5ccccc5C)CC4)C3)c2c1 (stereo not drawn) | 1% | 12µM* | -16% | 12% | -11%
COc1ccccc1CNc1nc(-c2ccco2)nn1S(C)(=O)=O | x | x | -12% | x | i
Cc1cccc(Nc2nnc(SCC(=O)Nc3ccccc3[N+](=O)[O-])s2)c1C | u | u | -21% | 29% | -21%
CCOC(=O)N1CCC(NC(=O)c2ccc(CO)c(C(=O)NC3CCN(C(=O)OCC)CC3)c2)CC1 | u | u | -10% | -2% | i
O=C(N/N=C/c1ccccc1)c1ccco1 | 40% | 76% | -10% | 29% | -15%
Cn1cccc1/C=C1\SC(=Nc2ccccc2)NC1=O | 7.4µM* | 67% | x | -23% | x
O=C(c1cccc(Br)c1)N1CCN(c2ccc(N3CCOCC3)nn2)CC1 | u | -14% | -15% | -16% | i
CN1CCc2c(C#N)c(N3CCCCC3)nc(NCc3ccccc3)c2C1 | 2.3µM* | u | x | -15% | x
O=C(Cc1cccc(NC(=O)C2CCN(C(=O)CCc3ccccc3)CC2)c1)Nc1cccc(C(=O)N2CCCC2)c1 | u | 12µM* | -12% | -3% | -4%
CCc1cc2c(COC(=O)c3cc(S(=O)(=O)N4CCOCC4)ccc3F)cc(=O)oc2cc1O | 15µM* | u | x | -6% | x
CCc1nc(N2CCN(C(=O)c3ccccc3)CC2)c(C#N)c2c1COC(C)(C)C2 | u | 9.3µM* | u | -9% | u
CN1CCN(C(=O)CN2C(=O)CC(C)(C)S(=O)(=O)c3ccccc32)CC1 | x | x | -2% | 3% | -15%
COc1ccc(-c2noc(-c3ccc(NCc4ccc(C)cc4)c([N+](=O)[O-])c3)n2)cc1OC | x | x | -3% | x | -4%
O=C(C[N+]1(CCO)CCOCC1)c1cccc2ccccc12 | x | x | -8% | x | -14%

Bioassay records as filed in PubChem BioAssay.
